Source: PubChem BioAssay (EPA / NIEHS)
Where “and” joins values, the source holds several entries; their conditions need not be identical. Equal entries are not always repeated. Inconclusive results are not listed. Some structures have more than one record in an assay (separate samples or runs), and their calls can disagree. Calls of active or inactive are those of the source. Rule for the calls, unless noted: active = hit-call score of the fitted dose curve at least 0.9, where 1 is the maximum; inconclusive = response in the unintended direction; inactive = score below 0.9.

These compounds were tested against human CYP1A2, CYP1A2 (gene 1544) (UniProt P05177) (assay: NVS_ADME_hCYP1A2: NovaScreen (NVS) CYP450-related Enzyme Activity (ADME) Assay for human CYP1A2 (AID 2283102);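 for AC50: fluorescence from turnover of a fluorogenic substrate by recombinant insect-cell CYP1A2; potency for inhibition since loss of fluorescence marks reduced CYP1A2 activity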).
How it was run: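 Compounds were tested at 10 uM in duplicate against recombinant CYP1A2 produced in insect cells. Enzyme activity was measured by fluorescence 0.5 h after dosing, with loss of signal versus acetonitrile control. Active compounds were re-tested in concentration series.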

Sequence of human CYP1A2, CYP1A2 (gene 1544) (P05177 whole entry, looked up): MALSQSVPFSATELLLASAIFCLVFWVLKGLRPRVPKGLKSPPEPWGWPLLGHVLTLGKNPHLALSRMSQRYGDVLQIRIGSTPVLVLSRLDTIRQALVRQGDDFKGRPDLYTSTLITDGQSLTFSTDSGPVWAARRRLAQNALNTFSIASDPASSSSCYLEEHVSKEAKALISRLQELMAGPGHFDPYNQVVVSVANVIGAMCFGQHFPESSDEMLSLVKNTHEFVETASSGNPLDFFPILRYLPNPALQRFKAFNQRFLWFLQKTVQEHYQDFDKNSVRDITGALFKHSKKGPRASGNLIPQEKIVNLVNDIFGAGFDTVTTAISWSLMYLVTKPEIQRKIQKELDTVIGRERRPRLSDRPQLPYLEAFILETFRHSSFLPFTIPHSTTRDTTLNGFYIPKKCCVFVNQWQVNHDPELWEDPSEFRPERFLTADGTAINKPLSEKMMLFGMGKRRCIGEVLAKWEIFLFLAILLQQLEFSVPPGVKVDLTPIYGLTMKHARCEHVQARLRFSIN

Compound | AC50 | outcome
COP(=S)(OC)Oc1ccc(SC)c(C)c1 | 2760 nM (active) | –
O=C(Nc1ccccc1)Nc1cnns1 | 3550 nM (active) | –
COP(=S)(OC)Oc1ccc([N+](=O)[O-])cc1 | 1060 nM (active) | –
C#CCN1C(=O)COc2cc(F)c(N3C(=O)C4=C(CCCC4)C3=O)cc21 | – | inactive
Oc1ccc(Cl)cc1Cc1ccccc1 | – | inactive
CCCN(CCOc1c(Cl)cc(Cl)cc1Cl)C(=O)n1ccnc1 | 616 nM (active) | –
Oc1cc(Cl)ccc1Oc1ccc(Cl)cc1Cl | 9330 nM (active) | –
N#Cc1c(Cl)c(Cl)c(Cl)c(C#N)c1Cl | 406 nM (active) | –
COc1nn(CSP(=S)(OC)OC)c(=O)s1 | 3250 nM (active) | –

These compounds were tested against human CYP2C8, CYP2C8 (gene 1558) (UniProt P10632) (assay: NVS_ADME_hCYP2C8: NovaScreen (NVS) CYP450-related Enzyme Activity (ADME) Assay for human CYP2C8 (AID 2283104; active = hit-call score of the fitted dose curve at least 0.9, where 1 is the maximum; inactive = score below 0.9)).
Experimental: (§1) NVS_ADME_hCYP2C8 is a biochemical, single-readout assay that uses extracted gene-proteins in a cell-free assay. Measurements were taken 0.5 hour after chemical dosing in a 96-well plate.NVS_ADME_hCYP2C8 is one of one assay component(s) measured or calculated from the NVS_ADME_hCYP2C8 assay. It is designed to make measurements of enzyme activity, a form of enzyme reporter, as detected with fluorescence intensity signals by Fluorescence technology.Data from the assay component NVS_ADME_hCYP2C8 was analyzed into 1 assay endpoint. This assay endpoint, NVS_ADME_hCYP2C8, was analyzed in the positive analysis fitting direction relative to Acetonitrile as the negative control and baseline of activity. Using a type of enzyme reporter, loss-of-signal activity can be used to understand changes in the enzymatic activity as they relate to the gene CYP2C8. Furthermore, this assay endpoint can be referred to as a primary readout, because this assay has produced multiple assay endpoints where this one serves a enzymatic activity function. To generalize the intended target to other relatable targets, this assay endpoint is annotated to the cyp intended target family, where the subfamily is xenobiotic metabolism.
(§2) Binding assays used specific radioligands (tritiated, iodinated) with non-radioactive competitive displacement ligands in agonist or antagonist protocols (as indicated) and various reference compounds and inhibitors to titrate specific binding to receptors and transporters. Most enzyme assays (CYPs, kinases, phosphatases, proteases, HDACs) used recombinant protein and specific substrates (fluorescence mostly, some colorimetric and radioactive) and inhibitors, followed by a biochemical separation of substrate and product. All assays for the biochemical HTS were initially run in duplicate at a single concentration (10 uM for CYP450 assays and 25 uM for all others). Assay-chemical combinations meeting a pre-defined threshold (e.g., 30% inhibition and other criteria defined below) were then run in singleton concentration-response format with maximum concentration of 20 uM for CYPs and 50 uM for all others. Each assay was run with positive and negative controls, and concurrent controls on every plate. The follow-up (secondary) screen tested active chemical-pairs in concentration series, as well as a few additional assays not tested in the primary screen, some selected negative inactives, and several cases re-run in the concentration series for confirmatory purposes.

Sequence of human CYP2C8, CYP2C8 (gene 1558) (P10632 whole entry, looked up): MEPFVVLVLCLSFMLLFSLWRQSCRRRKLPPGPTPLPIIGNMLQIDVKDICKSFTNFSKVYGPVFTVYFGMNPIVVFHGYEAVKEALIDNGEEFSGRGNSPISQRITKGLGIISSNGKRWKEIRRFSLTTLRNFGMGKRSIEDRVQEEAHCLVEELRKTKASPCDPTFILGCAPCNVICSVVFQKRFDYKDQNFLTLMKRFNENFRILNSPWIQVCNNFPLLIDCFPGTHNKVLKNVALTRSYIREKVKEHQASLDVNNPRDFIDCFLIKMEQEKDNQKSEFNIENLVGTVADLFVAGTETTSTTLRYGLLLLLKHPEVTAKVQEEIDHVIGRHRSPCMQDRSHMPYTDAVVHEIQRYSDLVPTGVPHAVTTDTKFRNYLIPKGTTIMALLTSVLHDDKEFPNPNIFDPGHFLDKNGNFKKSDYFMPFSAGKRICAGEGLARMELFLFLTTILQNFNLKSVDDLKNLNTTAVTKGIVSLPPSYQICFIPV

Compound | AC50 | outcome
O=C1c2ccccc2C(=O)N1SC(Cl)(Cl)Cl | 245 nM (active) | –
O=C(O)C(F)(F)C(F)(F)C(F)(F)C(F)(F)C(F)(F)C(F)(F)C(F)(F)F | – | inactive
O=S(=O)(O)C(F)(F)C(F)(F)C(F)(F)C(F)(F)C(F)(F)C(F)(F)C(F)(F)C(F)(F)F | 4040 nM (active) | –
CC[C@H](C)[C@H]1O[C@]2(C=C[C@@H]1C)C[C@@H]1C[C@@H](C/C=C(\C)[C@@H](O[C@H]3C[C@H](OC)[C@@H](O[C@H]4C[C@H](OC)[C@@H](O)[C@H](C)O4)[C@H](C)O3)[C@@H](C)/C=C/C=C3\CO[C@@H]4[C@H](O)C(C)=C[C@@H](C(=O)O1)[C@]34O)O2 (tested in a mixture with another compound) | 2790 nM (active) | –
CCCN(CCOc1c(Cl)cc(Cl)cc1Cl)C(=O)n1ccnc1 | 1850 nM (active) | –
O=C(NC(=O)c1c(F)cccc1F)Nc1ccc(OC(F)(F)C(F)OC(F)(F)F)c(Cl)c1 (stereo not given) | – | inactive
Oc1cc(Cl)ccc1Oc1ccc(Cl)cc1Cl | 4510 nM (active) | –
N#Cc1c(Cl)c(Cl)c(Cl)c(C#N)c1Cl | 213 nM (active) | –

Each compound was assayed against human CYP2J2, CYP2J2 (gene 1573) (UniProt P51589) (assay: NVS_ADME_hCYP2J2: NovaScreen (NVS) CYP450-related Enzyme Activity (ADME) Assay for human CYP2J2 (AID 2283106)).
Experimental: as §1, with “NVS_ADME_hCYP2J2” for “NVS_ADME_hCYP2C8”, “1” for “0.5”, “plate.NVS_ADME_hCYP2J2” for “plate.NVS_ADME_hCYP2C8”, “NVS_ADME_hCYP2J2,” for “NVS_ADME_hCYP2C8,”, “CYP2J2.” for “CYP2C8.”
as §2

Sequence of human CYP2J2, CYP2J2 (gene 1573) (P51589 whole entry, looked up): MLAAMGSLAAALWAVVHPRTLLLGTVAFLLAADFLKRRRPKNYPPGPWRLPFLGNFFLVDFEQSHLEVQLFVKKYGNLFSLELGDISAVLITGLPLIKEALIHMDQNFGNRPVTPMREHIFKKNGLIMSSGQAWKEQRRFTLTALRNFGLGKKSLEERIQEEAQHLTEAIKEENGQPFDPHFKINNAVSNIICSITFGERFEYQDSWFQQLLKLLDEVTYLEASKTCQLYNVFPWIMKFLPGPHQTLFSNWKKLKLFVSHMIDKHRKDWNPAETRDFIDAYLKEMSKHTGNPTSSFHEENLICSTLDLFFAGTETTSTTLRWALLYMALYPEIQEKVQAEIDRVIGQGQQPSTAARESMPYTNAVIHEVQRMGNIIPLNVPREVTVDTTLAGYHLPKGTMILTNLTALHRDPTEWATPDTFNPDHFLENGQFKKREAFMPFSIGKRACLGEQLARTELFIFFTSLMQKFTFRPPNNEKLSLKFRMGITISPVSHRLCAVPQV

Compound | AC50 | outcome
COP(=S)(OC)Oc1ccc(SC)c(C)c1 | 1060 nM (active) | –
O=C(Nc1ccccc1)Nc1cnns1 | – | inactive
COP(=S)(OC)Oc1ccc([N+](=O)[O-])cc1 | 2250 nM (active) | –
C#CCN1C(=O)COc2cc(F)c(N3C(=O)C4=C(CCCC4)C3=O)cc21 | 2500 nM (active) | –
CC[C@H](C)[C@H]1O[C@]2(C=C[C@@H]1C)C[C@@H]1C[C@@H](C/C=C(\C)[C@@H](O[C@H]3C[C@H](OC)[C@@H](O[C@H]4C[C@H](OC)[C@@H](O)[C@H](C)O4)[C@H](C)O3)[C@@H](C)/C=C/C=C3\CO[C@@H]4[C@H](O)C(C)=C[C@@H](C(=O)O1)[C@]34O)O2 (tested in a mixture with another compound) | 5470 nM (active) | –
CCCN(CCOc1c(Cl)cc(Cl)cc1Cl)C(=O)n1ccnc1 | 94 nM (active) | –
COc1nn(CSP(=S)(OC)OC)c(=O)s1 | 2060 nM (active) | –
CC(C)(C)C(O)/C(=C\c1ccc(Cl)cc1Cl)n1cncn1 (stereo not given) | 2210 nM (active) | –

Each compound was assayed against human CYP2D6, CYP2D6 (gene 1565) (UniProt P10635) (assay: NVS_ADME_hCYP2D6: NovaScreen (NVS) CYP450-related Enzyme Activity (ADME) Assay for human CYP2D6 (AID 2283107)).
How it was run: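 Compounds were first tested in duplicate at 10 uM against recombinant enzyme produced in insect cells, with substrate turnover measured by fluorescence after 1 hour. Decreased signal, referenced to acetonitrile vehicle, was taken as reduced enzyme activity. Active chemicals went on to concentration-response testing.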

Sequence of human CYP2D6, CYP2D6 (gene 1565) (P10635 whole entry, looked up): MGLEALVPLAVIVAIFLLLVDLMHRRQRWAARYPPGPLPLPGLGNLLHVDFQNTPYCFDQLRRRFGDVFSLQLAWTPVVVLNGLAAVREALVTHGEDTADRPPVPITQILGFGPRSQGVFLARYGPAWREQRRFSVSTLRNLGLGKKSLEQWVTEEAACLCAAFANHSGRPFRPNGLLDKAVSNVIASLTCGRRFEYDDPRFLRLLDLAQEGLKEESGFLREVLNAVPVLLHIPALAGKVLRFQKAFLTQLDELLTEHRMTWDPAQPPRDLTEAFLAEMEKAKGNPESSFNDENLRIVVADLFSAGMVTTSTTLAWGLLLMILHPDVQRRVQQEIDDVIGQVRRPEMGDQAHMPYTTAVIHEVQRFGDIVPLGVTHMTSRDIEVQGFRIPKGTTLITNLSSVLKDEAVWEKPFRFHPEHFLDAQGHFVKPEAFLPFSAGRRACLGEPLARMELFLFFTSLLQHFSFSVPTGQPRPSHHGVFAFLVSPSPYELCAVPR

Compound | outcome | AC50
O=C1c2ccccc2C(=O)N1SC(Cl)(Cl)Cl | inactive | –
[2H]C1([2H])[n+]2ccccc2-c2cccc[n+]2C1([2H])[2H] | – | 2030 nM (active)
COP(=S)(OC)Oc1ccc([N+](=O)[O-])cc1 | – | 4790 nM (active)
Oc1ccc(Cl)cc1Cc1ccccc1 | – | 10000 nM (active)
CCCN(CCOc1c(Cl)cc(Cl)cc1Cl)C(=O)n1ccnc1 | – | 2180 nM (active)
COC(=O)c1ccccc1S(=O)(=O)NC(=O)Nc1nc(C)nc(OC)n1 | inactive | –
CNC(=O)CSP(=S)(OC)OC | inactive | –
COc1nn(CSP(=S)(OC)OC)c(=O)s1 | – | 3830 nM (active)

These compounds were tested against human CYP2C9, CYP2C9 (gene 1559) (UniProt P11712) (assay: NVS_ADME_hCYP2C9: NovaScreen (NVS) CYP450-related Enzyme Activity (ADME) Assay for human CYP2C9 (AID 2283108)).
How it was run: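 Cell-free assay of recombinant human CYP2C9 produced in Sf9 cells, with enzyme activity read by fluorescence intensity 0.75 h after compound addition. Loss of signal versus an acetonitrile negative control indicates inhibition. Primary screen used 10 uM in duplicate; actives were retested in concentration series.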

Sequence of human CYP2C9, CYP2C9 (gene 1559) (P11712 whole entry, looked up): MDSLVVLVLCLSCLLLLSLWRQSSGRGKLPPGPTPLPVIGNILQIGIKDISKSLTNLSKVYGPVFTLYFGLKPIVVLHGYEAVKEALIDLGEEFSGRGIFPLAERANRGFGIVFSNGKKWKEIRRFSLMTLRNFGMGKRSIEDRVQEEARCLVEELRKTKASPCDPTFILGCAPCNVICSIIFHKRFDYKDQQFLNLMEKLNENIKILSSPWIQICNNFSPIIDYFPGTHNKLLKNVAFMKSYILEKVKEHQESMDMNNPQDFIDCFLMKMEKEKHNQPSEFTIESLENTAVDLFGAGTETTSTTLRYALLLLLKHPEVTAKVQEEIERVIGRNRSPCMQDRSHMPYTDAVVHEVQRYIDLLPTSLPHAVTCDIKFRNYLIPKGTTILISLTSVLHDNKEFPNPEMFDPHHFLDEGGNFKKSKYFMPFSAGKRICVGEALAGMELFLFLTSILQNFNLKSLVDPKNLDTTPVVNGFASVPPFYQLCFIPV

Compound | AC50 | outcome
COP(=S)(OC)Oc1ccc(SC)c(C)c1 | 5.54 µM (active) | –
COP(=S)(OC)Oc1ccc([N+](=O)[O-])cc1 | 4.05 µM (active) | –
CC1(C)C(C=C(Cl)Cl)C1C(=O)OC(C#N)c1ccc(F)c(Oc2ccccc2)c1 (stereo not given) | 10 µM (active) | –
O=C(O)C(F)(F)C(F)(F)C(F)(F)C(F)(F)C(F)(F)C(F)(F)C(F)(F)F | 0.237 µM (active) | inactive
Oc1ccc(Cl)cc1Cc1ccccc1 | 6.54 µM (active) [middle of 7 runs] | –
CCCN(CCOc1c(Cl)cc(Cl)cc1Cl)C(=O)n1ccnc1 | 0.578 µM (active) | –
CC(C)(C)C(O)C(Oc1ccc(Cl)cc1)n1cncn1 (stereo not given) | 5.02 µM (active) and 7.84 µM (active) | inactive
COc1nn(CSP(=S)(OC)OC)c(=O)s1 | 2.88 µM (active) | –
CC(C)(C)C(O)/C(=C\c1ccc(Cl)cc1Cl)n1cncn1 (stereo not given) | 0.721 µM (active) | –

The compounds below were run against Cytochrome P450 3A4 (Homo sapiens) (UniProt P08684) (assay: NVS_ADME_hCYP3A4: NovaScreen (NVS) CYP450-related Enzyme Activity (ADME) Assay for human CYP3A4 (AID 2283110)).
How it was run: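 Activity is derived from decreased fluorescence intensity relative to acetonitrile, measured 0.33 hour after dosing insect-cell-expressed CYP3A4 in a cell-free format. Screening used 10 uM in duplicate before concentration-response follow-up.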

Sequence of Cytochrome P450 3A4 (Homo sapiens) (P08684 whole entry, looked up): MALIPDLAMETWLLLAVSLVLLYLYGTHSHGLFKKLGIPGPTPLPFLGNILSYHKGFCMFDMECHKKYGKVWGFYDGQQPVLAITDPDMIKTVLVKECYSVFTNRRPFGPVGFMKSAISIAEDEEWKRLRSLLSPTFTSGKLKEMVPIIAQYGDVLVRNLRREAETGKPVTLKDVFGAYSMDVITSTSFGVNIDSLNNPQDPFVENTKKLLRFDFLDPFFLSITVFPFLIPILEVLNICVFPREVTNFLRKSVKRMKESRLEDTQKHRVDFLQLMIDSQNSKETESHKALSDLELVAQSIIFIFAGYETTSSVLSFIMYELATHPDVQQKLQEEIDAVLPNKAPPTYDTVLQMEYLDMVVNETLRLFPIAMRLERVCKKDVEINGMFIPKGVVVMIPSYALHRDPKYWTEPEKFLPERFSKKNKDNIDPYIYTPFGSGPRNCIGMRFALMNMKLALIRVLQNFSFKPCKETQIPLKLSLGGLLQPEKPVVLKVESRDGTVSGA

Compound | AC50 | outcome
[2H]C1([2H])[n+]2ccccc2-c2cccc[n+]2C1([2H])[2H] | 2250 nM (active) | –
Oc1ccc(Cl)cc1Cc1ccccc1 | – | inactive
O=S(=O)(O)C(F)(F)C(F)(F)C(F)(F)C(F)(F)C(F)(F)C(F)(F)C(F)(F)C(F)(F)F | – | inactive
CC(C)(C)C(O)C(Oc1ccc(Cl)cc1)n1cncn1 (stereo not given) | – | inactive
N#Cc1c(Cl)c(Cl)c(Cl)c(C#N)c1Cl | 302 nM (active) | –
CC(C)(C)C(O)/C(=C\c1ccc(Cl)cc1Cl)n1cncn1 (stereo not given) | 1200 nM (active) | –
